# Measurements from PubChem BioAssay.
# Activity calls are given as the source filed them. Cut-off read from the data, not from the text of the source, unless noted: active = nuclear beta-catenin stimulation mostly above about 4.2% (no sharp cut-off); inactive = mostly below about 10%.
# Columns and labels:
# [1] = stimulators of nuclear beta-catenin in C2C12, primary screen, imaging, WNT3A-conditioned medium, mouse C2C12, NPC library (AID 1117326); details: stronger effect = higher value
# [2] = growth inhibition of GSK3B-pretreated HCT116 cells – cell-based, CellTiter-Glo, 0.2 to 20 µM (AID 1117336;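 active = compounds lowering colon cancer cell viability after pretreatment blocking the GSK3B kinase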); details: HCT116 viability after GSK3B inhibitor, at 20 µM, stronger effect = higher value
# [3] = inhibition of endothelial tube formation, primary screen, imaging, VEGF stimulated, CD31 staining, tube area, NPC library (AID 1117340;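 active = compound that reduces growth-factor-driven endothelial tube area in a mixed cell culture, no cutoff stated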); details: VEGF-stimulated ADSC/ECFC co-culture, at 10 µM, stronger effect = higher value
# [4] = HCT116 colon cancer cell growth inhibition, primary screen, CellTiter-Glo luminescence, NPC library (AID 1117342;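 active = compounds that lower survival of HCT116 colon cancer cells in the luminescence readout, no numeric limit stated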); details: at 20 µM (top of the series)
# [5] = CellTiter-Glo luminescent readout of SW480 viability loss, NPC library primary (AID 1117343;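 active = compounds that lower viability of the colon cancer cells in the luminescence readout, with no numeric limit stated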); details: CellTiter-Glo luminescence; at 20 µM (top of the series) unless noted
# [6] = decreased DLD-1 cellular survival, CellTiter-Glo luminescent readout, NPC compound collection, primary HTS (AID 1117346;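 active = compounds that lower survival of DLD-1 colon cancer cells in the luminescence readout, no cutoff given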); details: DLD-1 viability, CellTiter-Glo luminescence; at 20 µM (top of the series)
# [7] = stimulators of insulin release from INS-1E, primary screen, cell-based, 5 mM glucose, NPC library (AID 1117329;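 active = compound raises insulin release from rat beta cells at 5 mM glucose, no numeric limit stated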); details: rat INS-1E insulin secretion, at 10 µM, stronger effect = higher value
# [8] = glucagon-like peptide 1 release enhancers, primary assay, NCI-H716 cell line, NPC library (AID 1117341;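 active = compound raises GLP1 secretion from the human gut endocrine cells, with no numeric limit stated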); details: NCI-H716 cells, at 10 µM, stronger effect = higher value
# [9] = hESC survival regulators, cell-based (AID 493140; call rule not given here;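 note: cells exposed to compounds for four days before counting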); details: human embryonic stem cell survival screen; stronger effect = higher value
# [10] = differential killing of epithelial or mesenchymal cells, primary screen, imaging, PC-3E GFP, TEM4-18 mCherry, co-culture (AID 1345086;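 active = compounds killing one labelled cell type while sparing the other, by normalised counts and ratio limits, not self-fluorescent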;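 note: cells exposed to compound for 72 h before imaging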;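 for red/green cell ratio (normalised): normalised mesenchymal count divided by normalised epithelial count so high means epithelial killing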); details: imaging cell counts, at 1 µM
# [11] = sensitizers of A549 cells to miR-34 induction, primary screen, imaging, A549 dox-inducible miR-34, nuclei and caspase counts (AID 1347080;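 active = compounds whose cell count with miR-34 switched on is under 0.7 times the count with it off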); details: A549 miR-34 inducible, Hoechst nuclei count, 48 h
# [12] = survival rescue of mitochondrial mutant cells in low glucose, primary screen, MELAS cybrids, Rieske KO mouse fibroblasts, CellTiter-Glo (AID 1508586;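 active = mean z-score across replicates of 1.96 or higher in either the MELAS or the Rieske mutant cell line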;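 note: z relative to plate mean and SD of compound and empty wells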)
# [13] = target: NAD(+) hydrolase SARM1 (Homo sapiens) (UniProt Q6SZW1); experiment: SARM1 TIR NADase inhibitors, cell lysate, NAD-Glo luminescence (AID 1508614;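 active = compound whose remaining NAD level is above about 45 nM, limit read from the data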;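 note: higher remaining NAD means stronger inhibition of SARM1 NADase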); details: SAM-TIR HEK293T lysate NADase, at 1 µM, stronger effect = higher value
# NAD(+) hydrolase SARM1 (Homo sapiens), sequence (Q6SZW1 whole entry, looked up): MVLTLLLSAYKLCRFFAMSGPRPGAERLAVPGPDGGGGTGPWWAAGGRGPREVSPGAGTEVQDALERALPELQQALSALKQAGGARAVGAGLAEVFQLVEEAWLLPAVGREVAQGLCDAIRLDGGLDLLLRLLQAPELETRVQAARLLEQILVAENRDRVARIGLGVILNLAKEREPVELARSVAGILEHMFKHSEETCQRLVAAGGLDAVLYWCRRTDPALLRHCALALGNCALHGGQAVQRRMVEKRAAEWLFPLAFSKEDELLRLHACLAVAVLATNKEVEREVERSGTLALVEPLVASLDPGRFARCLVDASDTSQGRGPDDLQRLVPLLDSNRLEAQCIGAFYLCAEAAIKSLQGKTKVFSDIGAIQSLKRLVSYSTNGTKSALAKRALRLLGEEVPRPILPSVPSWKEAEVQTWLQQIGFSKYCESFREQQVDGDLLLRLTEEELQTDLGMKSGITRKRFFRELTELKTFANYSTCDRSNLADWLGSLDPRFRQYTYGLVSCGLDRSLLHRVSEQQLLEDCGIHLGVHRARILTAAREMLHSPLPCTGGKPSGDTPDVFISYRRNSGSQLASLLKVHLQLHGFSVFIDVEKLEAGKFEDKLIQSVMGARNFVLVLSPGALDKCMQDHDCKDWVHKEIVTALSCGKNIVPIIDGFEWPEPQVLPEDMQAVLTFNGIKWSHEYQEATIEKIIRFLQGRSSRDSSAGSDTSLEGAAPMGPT
structure (smiles),measurement,setting,value
Cc1cc(O)c2c(O)c3c(O)cccc3cc2c1,nuclear beta-catenin stimulation,[1]; at 10 µM,6.3% (inactive)
same,nuclear beta-catenin stimulation,"[1]; stimulation, at 2 µM",4.6%
same,viability decrease,[2],97% (active)
same,tube area decrease,[3],67.8% (active)
same,inhibition of viability,[4],90.6% (active)
same,viability decrease (inhibition),[5],95.1% (active)
same,viability decrease (inhibition),[6],95.3% (active)
CCCCCCCCCCCCCCCCCCOP(=O)([O-])OC1CC[N+](C)(C)CC1,nuclear beta-catenin stimulation,[1]; at 10 µM,-0.8% (inactive)
same,nuclear beta-catenin stimulation,"[1]; stimulation, at 2 µM",-1%
same,insulin secretion stimulation,[7],0.3% (inactive)
same,GLP1 secretion stimulation,[8],0.4% (inactive)
C/C(=N\O)[C@@H](C)NCC(C)(C)CN[C@H](C)/C(C)=N/O,nuclear beta-catenin stimulation,[1]; at 10 µM,1.5% (inactive)
same,nuclear beta-catenin stimulation,"[1]; stimulation, at 2 µM",-1.3%
same,insulin secretion stimulation,[7],1.9% (inactive)
same,GLP1 secretion stimulation,[8],-8.7% (inactive)
CC(=O)N(CC(O)CN(C(C)=O)c1c(I)c(C(=O)NCC(O)CO)c(I)c(C(=O)NCC(O)CO)c1I)c1c(I)c(C(=O)NCC(O)CO)c(I)c(C(=O)NCC(O)CO)c1I (stereo unspecified),survival,[9],2.67 (inactive)
same,nuclear beta-catenin stimulation,[1]; at 10 µM,0.8% (inactive)
same,nuclear beta-catenin stimulation,"[1]; stimulation, at 2 µM",1.9%
same,insulin secretion stimulation,[7],0.95% (inactive)
same,GLP1 secretion stimulation,[8],2% (inactive)
same,red/green cell ratio (normalised),"[10]; actives lie on both sides, counts scaled to control wells, 1 = unselective",1.05 (inactive)
same,normalised cell number,[10]; measured here: epithelial PC-3E GFP cell survival,1
same,normalised cell number,[10]; measured here: mesenchymal TEM4-18 mCherry cell survival,1.05
same,fold change,"[11]; stronger effect = lower value, cell number ratio, induced over uninduced",0.892 (inactive)
same,fold change,[11]; measured here: relative caspase fold change +Dox/-Dox,0.943
same,cell count,"[11]; measured here: total cells with miR-34 induction, stronger effect = lower value",8820
same,cell count,[11]; measured here: total cells without miR-34 induction,9890
same,z-score,"[12]; MELAS cybrid survival, CellTiter-Glo 48 h, stronger effect = higher value",0.435 (inactive)
same,z-score,"[12]; Rieske KO mouse fibroblast survival, CellTiter-Glo 72 h",-0.343
same,remaining NAD,[13],10 nM (inactive)
CC(C)=CCCC(C)=CCCC(C)=CCCC=C(C)CCC=C(C)CCC=C(C)C,nuclear beta-catenin stimulation,[1]; at 10 µM,-0.4% (inactive)
same,nuclear beta-catenin stimulation,"[1]; stimulation, at 2 µM",1.7%
same,insulin secretion stimulation,[7],0.6% (inactive)
same,GLP1 secretion stimulation,[8],-1.9% (inactive)
CCOC(=O)c1ccccc1O,nuclear beta-catenin stimulation,[1]; at 10 µM,1.4% (inactive)
same,nuclear beta-catenin stimulation,"[1]; stimulation, at 2 µM",8.4%
same,viability decrease,[2],4.2% (inactive)
same,tube area decrease,[3],-12.2% (inactive)
same,inhibition of viability,[4],3.3% (inactive)
same,viability decrease (inhibition),[5],-4.5% (inactive)
same,viability decrease (inhibition),[6],-2.7% (inactive)
